This is an account of results in PubChem BioAssay AID463173 (ICCB-Longwood Screening Facility, Harvard Medical School, 2010).

Among all 52,000 compounds or so, about 4,300 (8.3%) were called active. No stated cut-off is given here; in the data, active means survival mostly below about 52% (no sharp cut-off); inactive means mostly above about 56%. This excerpt belongs to a sample that is enriched for actives.

This assay deals with DeltatarO mutant. The assay is described as follows: S. aureus survival, RN4220 and DeltatarO strains – OD600, teichoic acid synthesis inhibitors, primary screen (AID 463173). Particulars: S. aureus RN4220 wild type/DeltatarO growth, OD600, 18 h, stronger effect = lower value, screened at 18.75 µg/mL (by protocol).
On to `Cc1nc2nc(SCC(=O)NCc3ccccc3Cl)nn2c(C)c1Cc1ccccc1`, for which the survival is 64% (inactive).
Turning to `COc1ccc(-c2nc3ccccc3o2)cc1NC(=O)c1cccnc1`, the survival was 45% (active).
The value for `CC(=O)Oc1ccc(C(=O)NC2CCSC2=O)cc1` (centres undefined) was 72% (inactive).
With `FC(F)(F)c1nnc2c3ccccc3c(Cl)nn12` the figure was 95% (inactive); with `CCc1cccc(-n2nnc(-c3nsc(NC(=O)c4ccc(C)cc4)n3)c2C)c1`, 54% (inactive).
With `CC1=C(c2ccc(C(C)C)cc2)S(=O)(=O)N=C1N1CCN(c2ccc(F)cc2)CC1` the figure was 74% (inactive); with `Cc1ccccc1NC(=O)CSc1nnc(-c2cccs2)o1`, 71% (inactive); with `CCOC(=O)C1CCN(C(c2ccc(OCC)cc2)c2c(O)cc(C)n(CCOC)c2=O)CC1` (centres undefined), 67% (inactive).
For the compound `Cc1ccc(C)c(N(C)C(=O)c2cc3c(s2)-c2ccccc2OC3)c1`, the survival was -3% (active).
The value for `Cc1cccc(C(c2sc3nc(-c4ccco4)nn3c2O)N2CCN(c3ccccc3F)CC2)c1` (centres undefined) was 67% (inactive).
With `Cc1cc(C)c2c(n1)nn1c(C)c(CCC(=O)NCc3ccccc3Cl)c(C)nc21` the figure was 82% (inactive); with `Cc1ccc2c(c1)-c1onc(C(=O)N(C)c3cccc(C(F)(F)F)c3)c1CO2`, 108% (inactive).
With `CNC(=O)CN1C(=O)COc2ccc(S(=O)(=O)N3CCCCCC3)cc21` the figure was 91% (inactive).
For the compound `COc1ccc(-c2nc3sc(CCNC(=O)Cc4ccc(F)cc4)c(C)n3n2)cc1`, the survival was 94% (inactive).
With `CCOc1ccc(CCNC(=O)C(CC)n2nc(C)c3c(C)n(-c4ccccc4)nc3c2=O)cc1` (centres undefined) the figure was 69% (inactive).
With `CCc1cccc(CC)c1N(COC)C(=O)Cn1c(C)nc2ccccc21` the figure was 59% (inactive).
Take `Cn1c(COc2ccccc2Br)nc2ccccc21`: the survival was 92% (inactive).
With `CCOC(=O)c1c(C)[nH]c(C)c1S(=O)(=O)N1CCCC(C(=O)NCc2cccc(C)c2)C1` (centres undefined) the figure was 88% (inactive); with `CCc1ccc(CNC(=O)c2ccc(NC(=O)N3CC(C)Sc4ccccc43)cc2)cc1` (centres undefined), 64% (inactive).
With `O=C(CSc1nc2c(c(=O)[nH]1)CCCC2)Nc1ccccc1C(F)(F)F` the figure was 58% (inactive).
Take `CCCCCn1c(=O)[nH]c2cc(C(=O)N3CCN(c4ccc(OC)cc4)CC3)ccc2c1=O`: the survival was 135% (inactive).
With `CCCc1cc(=O)[nH]c(Nc2ccc(C)c(O)c2)n1` the figure was 57% (inactive).
On to `COc1ccc(N2CCN(Cc3nc(-c4ccc(C)cc4)no3)CC2)cc1`, for which the survival is 48% (inactive).
As to `O=C(c1cccs1)N1CCCC(c2nc3c(nnn3Cc3ccc(F)cc3)c(=O)[nH]2)C1` (centres undefined), the survival is 101% (inactive).
Take `Cc1ccc(-n2c3c(cc(C(=O)Nc4ccccc4C(N)=O)c2=O)C(=O)CC(C)(C)C3)cc1`: the survival is 49% (inactive).
Consider `Cn1c(=O)c2c(nc(NCc3ccccc3)n2Cc2ccc(Cl)c(Cl)c2)n(C)c1=O`, for which the survival was 42% (inactive).
Turning to `CCOC(=O)c1cccc(-n2nnc3c(sc4nc(C)c(Br)c(C)c43)c2=O)c1`, the survival is 92% (inactive).
With `COc1ccc(CNC(=O)C2CCN(C(=O)c3ccc(-n4ccc5ccccc54)s3)CC2)cc1`, the survival is 90% (inactive).
Take `Cc1cccc(N(CC(=O)NCCSCc2cccc(Cl)c2)S(=O)(=O)c2ccccc2)c1C`: the survival is 57% (inactive).
With `Cc1oc2c(c1C(=O)NCCO)CCCC2` the figure was 85% (inactive).
The value for `COc1cc(OC)cc(C(=O)Nc2ccc(S(=O)(=O)Nc3ncccn3)cc2)c1` was 82% (inactive); that for `COc1ccccc1NC(=O)C1=C(C)Nc2nc(SCc3ccccc3Cl)nn2C1c1ccccn1` (centres undefined) was 171% (inactive).
For `COc1ccc(-n2c(/C=C/c3cccc4ccccc34)nc3ccccc3c2=O)cc1Cl`, the survival is 78% (inactive).
With `Cc1ccc(Cl)cc1NC(=O)Cn1nnc2sc3c(c2c1=O)CCC(C(C)(C)C)C3` (centres undefined) the figure was 58% (inactive).
The value for `O=C(CSc1nc2c([nH]c3ccccc32)c(=O)n1-c1ccc(F)cc1)NCc1ccco1` was 81% (inactive).
The value for `COc1ccc(Nc2oc(/C=C/c3ccc(OC)c(OC)c3)nc2C#N)cc1` was 73% (inactive); that for `COc1cc(OC)cc(C(=O)Nc2ccc(-c3nc4ccccc4s3)cc2C)c1` was 72% (inactive); that for `O=S(=O)(NCCc1nnc2ccc(SCc3cccc(Cl)c3)nn12)c1ccccc1` was 58% (inactive).
Regarding `COc1ccc(CCNC(=O)c2nc(SCc3ccc(C)cc3)ncc2Cl)cc1OC`, the survival was 65% (inactive).
The value for `Cc1sc(NC(=O)COc2ccc(C(C)(C)C)cc2)c(C(=O)OC(C)C)c1C` was 10% (active).
For `Cc1cc(N2CCN(c3cccc(C(F)(F)F)c3)CC2)n2nc(-c3ccccc3)nc2n1`, the survival was 41% (active).
With `Cc1nnc(SCc2ccc(Cl)cc2Cl)o1`, the survival is 80% (inactive).
The value for `O=C(Nc1ccc(Cl)cc1F)c1cc(S(=O)(=O)NCc2ccc3c(c2)OCO3)ccc1F` was 77% (inactive).
The value for `CCOC(=O)Cc1c(C)nc2cc(-c3ccc(C(C)(C)C)cc3)nn2c1C` was -4% (active); that for `Cc1cn2c(=O)c(S(=O)(=O)NCc3ccccc3Cl)c(C)nc2s1` was 66% (inactive); that for `COc1ccc(-c2nc(S(=O)(=O)c3ccc(C)cc3)c(NCc3ccccc3)o2)cc1` was 67% (inactive).
On to `COc1cc(/C=C(\C#N)c2nc3ccccc3[nH]2)ccc1OCc1ccc(F)cc1`, for which the survival is 70% (inactive).
With `CC(=O)Nc1cc(-c2nc3ccccc3s2)ccc1C` the figure was 83% (inactive); with `Cc1cccc(C2CC(=O)Nc3cc4c(cc32)OCO4)c1` (centres undefined), 77% (inactive).
With `Oc1ccc(CNc2ccccc2Cl)c2cccnc12` the figure was 115% (inactive); with `CC(=O)c1cccc(Nc2ncnc3c2cnn3-c2cccc(Cl)c2)c1`, 102% (inactive).
As to `Clc1ccc(-c2ccc(CNCCSc3nnnn3-c3ccccc3)o2)cc1`, the survival was 52% (inactive).
With `CCCCc1ccc(C(=O)Nc2ccc3nc(N(CC)CC)cc(C)c3c2)cc1` the figure was 109% (inactive); with `CCC(=O)Oc1c(Sc2ccc(Cl)cc2)c(C)nn1-c1ccccc1`, 13% (active).
Regarding `CCOc1ccc(-c2cc(C(=O)NCCc3ccc(OC)c(OC)c3)[nH]n2)cc1`, the survival is 77% (inactive).
Take `CCN(CC)S(=O)(=O)c1nnc(NC(=O)c2ccc(C(C)C)cc2)s1`: the survival was 44% (active).
The value for `COc1ccccc1CNC(=O)Cn1c(=O)oc2cc(S(=O)(=O)N3CCC(C)CC3)ccc21` was 143% (inactive); that for `CC(C)OCCCNc1ncnc2sc3c(c12)CCCC3` was 42% (active).
On to `CCC(=O)N1CCc2cc(S(=O)(=O)NC(Cc3ccccc3)C(=O)NCc3ccccc3)ccc21` (centres undefined), for which the survival is 65% (inactive).
With `Cc1ccc(-n2nc(C(=O)N3CCC(C)CC3)c(=O)n(C)c2=O)cc1` the figure was 86% (inactive); with `CC1CCN(c2nc3c(S(=O)(=O)c4ccccc4)nnn3c3ccc(Cl)cc23)CC1`, 69% (inactive); with `CCOc1ccc(CCNC(=O)CCn2c(=O)c3cccn3c3cccnc32)cc1`, 89% (inactive).
The value for `CCOC(=O)c1ccc(-c2ccc(C=C(C#N)C#N)o2)cc1` was 87% (inactive); that for `COc1cc(OC)cc(-c2nc3nc(C)c(CCC(=O)Nc4cc(C)cc(C)c4)c(C)n3n2)c1` was 69% (inactive).
With `COc1ccc(-c2noc(CSc3nnc(C)n3-c3ccc(OC)cc3)n2)cc1` the figure was 77% (inactive).
For `CCOC(=O)c1ccc(N2C(=O)c3[nH]nc(-c4ccccc4)c3C2c2ccc(C(C)C)cc2)cc1` (centres undefined), the survival is 105% (inactive).
With `CCOC(=O)COc1ccc([N+](=O)[O-])cc1-c1ccnc2cc(-c3ccc(Cl)cc3)nn12`, the survival was 89% (inactive).
The value for `O=C(Cc1ccccc1)Nc1c(C(=O)c2ccccc2)oc2ccccc12` was 3% (active); that for `COc1ccc(N(CC(=O)N2CCN(c3ccc(F)cc3)CC2)S(=O)(=O)c2c(C)n[nH]c2C)cc1` was 70% (inactive).
The value for `CC(=O)c1cccc(NC(=O)Cn2c(=O)c(CNc3ccc(C)cc3)cc3cc4c(cc32)OCCO4)c1` was 91% (inactive); that for `Cc1noc(-c2ccccc2OCC(=O)Nc2ccccc2[N+](=O)[O-])n1` was 39% (active); that for `COc1ccc(-c2nc(C)c(CCNC(=O)C(=O)Nc3c(C)cccc3C)s2)cc1OC` was 85% (inactive).
With `Cc1ccccc1CSCCNC(=O)CN(c1ccccc1)S(=O)(=O)N(C)C`, the survival was 52% (inactive).
The value for `CCN1CCSc2ccc(C(=O)NC(C)c3ccccc3)cc21` (centres undefined) was 66% (inactive); that for `CCOc1ccc(N2CC(c3nc4ccccc4n3CCOc3ccccc3)CC2=O)cc1` (centres undefined) was 33% (active); that for `CCc1ccccc1N(CC)C(=O)c1cc2c(s1)-c1ccccc1OC2` was -5% (active).
The value for `Cc1ccc(Cl)cc1N1CCN(c2ncnc3onc(-c4ccc(F)cc4)c23)CC1` was 97% (inactive); that for `O=C(Nc1cccc(Cl)c1)c1c(NC(=O)C(F)(F)F)sc2c1CCCC2` was -2% (active).
With `O=C(CSc1nc(-c2cccs2)nc2cc(=O)[nH]n12)Nc1cccc(C(F)(F)F)c1` the figure was 94% (inactive); with `Cc1cc(=O)n(Cc2c(F)cccc2Cl)c2c1c(C)nn2-c1cccc(F)c1`, 77% (inactive).
As for `CCN1CCN(C(=O)c2cnn(-c3cccc(C)c3)c2C2CCN(C(=O)OC(C)(C)C)CC2)CC1`, the survival was 89% (inactive).
The value for `CCOc1ccc(N(CC(=O)Nc2cc(C)ccc2C)S(=O)(=O)c2c(C)[nH]c(=O)[nH]c2=O)cc1` was 69% (inactive); that for `CCCCOc1ccc(C(=O)NCCc2sc(-c3ccc(OC)c(OC)c3)nc2C)cc1` was 72% (inactive).
As to `CCOC(=O)c1c(NC(=O)CCCOc2ccc(Cl)cc2)sc2c1CCC2`, the survival is 17% (active).
Consider `COc1ccc(-c2noc(-c3ccc(N4CCN(c5ccccc5)CC4)c([N+](=O)[O-])c3)n2)cc1`, for which the survival was 49% (inactive).
On to `COc1ccc(OCC(=O)N(Cc2cccc(OC)c2)C2CCS(=O)(=O)C2)cc1` (centres undefined), for which the survival was 79% (inactive).
Turning to `COc1cccc(NC(=O)N(Cc2cn(C)c3ccccc23)C2CCCCC2)c1`, the survival is -12% (active).
The value for `CCCCCCSc1n[nH]c(=O)[nH]c1=O` was 78% (inactive).
As for `CCOC(=O)c1c(-c2ccccc2)oc2ccc(N(C(C)=O)S(=O)(=O)c3ccccc3)cc12`, the survival was 60% (inactive).
